Bioassay records from PubChem.
MCF10A rerep = A quantitative high throughput screen for small molecules that induce DNA re-replication in MCF 10a normal breast cells. Potency, µM (top dose mostly 46.1 µM), usual class: activators. MCF 10A DNA re-replication, Hoechst nuclear intensity, 48 h. hit rate 2.9% among 350,000; further: nearly all actives have a fitted effect of over 50% in size
PINK1 expr mod = A Quantitative High throughput Screen to Identify Chemical Modulators of PINK1 Expression | PINK1 immunofluorescence, high-content cytometry, 24 h | Potency, µM (top dose mostly 76.6 µM), usual class: activators | hit rate 0.2% among 410,000; active means well fitted activation curve with a large enough effect; inconclusive means small, poorly fitted or top-dose-only effect; cell line not stated here; further: nearly all actives have a fitted effect of over 65% in size
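Compound titrations (5 concentrations, 24 h) on a stable cell line; DMSO and CCCP controls. Endpoint: fixed-cell PINK1 immunofluorescence with mitochondrial, cell and nuclear markers, scanned by microplate cytometer.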
KB-3-1 cytotox = qHTS assay for MDR1-selective chemotherapeutics: Primary screen using the parental adenocarcinoma cell KB-3-1. KB-3-1 viability, CellTiter-Glo ATP luminescence, 72 h. Potency, µM (highest dose often 46.1 µM), hits mostly cytotoxic. hit rate 1.4% among 400,000; further: nearly all actives have a fitted effect of over 60% in size
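Cytotoxicity measured as CellTiter-Glo luminescence after 72 h at 37 C. Compound titrations were pinned onto drug-naive KB-3-1 parental adenocarcinoma cells grown in DMEM with 10% FBS, and normalized data fitted to concentration-response curves.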
SW480 rerep = A quantitative high throughput screen for small molecules that induce DNA re-replication in SW480 colon adenocarcinoma cells; SW480 DNA re-replication, Hoechst DNA content imaging, 48 h; Potency, µM (highest dose often 46.1 µM), actives largely listed as activators; hit rate 1.8% among 340,000; AID 624297, 2012; further: nearly all actives have a fitted effect of over 55% in size
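Readout is total intensity of Hoechst-stained nuclei, excited at 405 nm and collected at 500-530 nm. Compound treatment lasted 48 hr at 37 C in 5% CO2 before staining.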
KB-V1 MDR tox = qHTS assay for MDR1-selective chemotherapeutics: Primary screen using the drug-selected MDR subline cells KB-V1; KB-V1 MDR cells viability, CellTiter-Glo, 72 h; hit rate 3.4% among 400,000; Potency, µM (titrated, usually from 46.1 µM), hits mostly cytotoxic; further: nearly all actives have a fitted effect of over 60% in size
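KB-V1, DMEM (no phenol red) + 10% FBS; cpd pin-transferred, titration series; 72 h, 37 degrees C; CellTiter-Glo, luminescence. Data normalized, curve-fit.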
ALOX12 inh = Primary qHTS assay for inhibitors of human arachidonate 12S-lipoxygenase (ALOX12): Round 2. purified 12hLO, xylenol orange hydroperoxide absorbance. Potency, µM (top dose mostly 108 µM), most hits filed as inhibitors. hit rate 1.1% among 580,000
Target sequence (P18054 whole entry, looked up): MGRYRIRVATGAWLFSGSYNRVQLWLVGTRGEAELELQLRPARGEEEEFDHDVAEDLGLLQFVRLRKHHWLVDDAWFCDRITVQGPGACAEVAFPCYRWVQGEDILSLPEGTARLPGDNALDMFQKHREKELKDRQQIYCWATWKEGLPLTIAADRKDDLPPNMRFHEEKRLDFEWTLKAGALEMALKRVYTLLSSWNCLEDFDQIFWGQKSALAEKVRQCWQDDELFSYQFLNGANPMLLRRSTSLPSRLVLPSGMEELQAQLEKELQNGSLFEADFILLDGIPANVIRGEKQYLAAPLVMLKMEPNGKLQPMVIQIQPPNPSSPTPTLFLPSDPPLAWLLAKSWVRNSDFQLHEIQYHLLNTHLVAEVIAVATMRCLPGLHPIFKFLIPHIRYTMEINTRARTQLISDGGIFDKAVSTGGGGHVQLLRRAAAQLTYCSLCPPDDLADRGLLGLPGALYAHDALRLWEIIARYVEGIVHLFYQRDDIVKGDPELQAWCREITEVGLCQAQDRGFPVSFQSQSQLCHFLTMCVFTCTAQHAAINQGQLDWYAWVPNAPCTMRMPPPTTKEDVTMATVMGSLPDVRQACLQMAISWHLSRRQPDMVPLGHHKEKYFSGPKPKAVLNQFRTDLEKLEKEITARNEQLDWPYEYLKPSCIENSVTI
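Purified human 12hLO at 150 nM in 25 mM Hepes, 0.01% Triton X-100, pH 7.0, preincubated 15 min at room temperature with compound. Reaction started with 40 uM arachidonic acid, 30 min at room temperature. Hydroperoxide measured by Fe-xylenol orange, 573/405 nm absorbance ratio.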
A number is an active result; – = inactive; ? = inconclusive; · = not tested or not shown; ! = a repeat was not active. An excerpt weighted towards active compounds, which were near 5.8% of everything screened. Unless noted, the call rests on the fitted dose curve; in most records, active means well fitted curve in the direction sought with a large enough effect; inconclusive means small, poorly fitted or top-dose-only effect, or another doubt; inactive means no such curve, though single readings can be large; an effect the other way counts as inactive or inconclusive.

SMILES	MCF10A rerep	PINK1 expr mod	KB-3-1 cytotox	SW480 rerep	KB-V1 MDR tox	ALOX12 inh
COc1ccccc1C(=O)Nc1ccc(S(=O)(=O)N2CCCCC2)cc1	–	–	–	–	–	–
Cc1ccc(/C=C2\SC(=S)N(CCCC(=O)Nc3cccnc3)C2=O)cc1	?	–	?	?	23.1µM	·
O=C(NCCc1ccccc1)Nc1c(NC2CCCC2)c2ccccc2oc1=O	·	·	·	·	·	–
COc1ccc(N2C(S)=C(C#N)C(=O)NC2c2ccco2)cc1 (centres undefined)	?	–	–	–	–	45µM
CCCCCOc1ccc(CSc2n[nH]c(C)n2)cc1	–	–	–	–	–	–
Cc1ccccc1NC(=O)N(Cc1nnc2n1CCCCC2)c1ccc(F)cc1	·	·	·	·	·	–
COc1ccc2[nH]cc(CCNC(=O)c3ccc4ccccc4n3)c2c1	15µM	–	–	–	–	–
Cc1ccc(NNC(=O)c2snnc2C)cc1Cl	–	–	–	2.3µM	–	?
COc1cncc(Nc2cnc3ccc(-c4ccc(F)cc4)nn23)c1	·	·	·	·	·	–
CN(C)/C=C/C(=O)c1ccccc1OCc1cnc(Cl)s1	18.4µM	–	–	?	–	–
COc1ccc2c(c1)-c1nc(NC(=O)c3ccco3)sc1CC2	?	–	–	–	13µM	?
CCOCCCNC(=O)c1cc2cc(Cl)ccc2nc1C	·	·	·	·	·	–
CCc1c(C)sc(NC(=O)OC)c1C#N	·	·	·	·	·	25µM
N#C/C(=C\Nc1ccccc1O)c1nc2ccccc2o1	?	?	–	–	20.6µM	?
Cc1ccc(C)c(N2CCN(C(=O)c3ccc(NS(=O)(=O)c4c(C)noc4C)cc3)CC2)c1	?	–	–	–	–	–
O=C(CNS(=O)(=O)c1ccc(Br)s1)N1CCN(c2ccc(F)cc2)CC1	–	–	23µM!	–	18µM!	?
O=C(NCC1(COc2cnccn2)C[C@@H](O)[C@@H](O)C1)Nc1cccnc1 (some centres undefined)	·	·	·	·	·	25µM
CC(CCc1ccccc1)NC(=O)c1ccc(NC(=O)c2cccc(Br)c2)cc1 (centres undefined)	18µM	?	–	?	2.1µM	–
Cc1nn(C)cc1C(=O)/C=C/c1ccc([N+](=O)[O-])cc1	?	–	?	?	?	–
CCCCC1=NN(C(=O)c2ccncc2)C(O)(C(F)(F)F)C1 (centres undefined)	–	–	–	–	–	–
O=C(/C=C/c1ccco1)OCc1nnc(-c2ccccc2)o1	–	–	–	–	–	–
Cc1ccc(C(=O)Nc2ccc(Cl)cn2)cc1	–	–	?	–	6.5µM	–
COC(=O)c1cc(C(=O)N2CCN(c3cccc(C)c3C)CC2)cc([N+](=O)[O-])c1	?	–	5.8µM	4.1µM	–	–
Cc1ccc(/C=C/C(=O)OC(C)C(=O)NC2CCCCC2C)o1 (centres undefined)	–	–	–	–	?	?
CCN1CCN(Cc2coc3ccc(C)cc3c2=O)CC1	?	–	–	–	–	?
SMILES	MCF10A rerep	PINK1 expr mod	KB-3-1 cytotox	SW480 rerep	KB-V1 MDR tox	ALOX12 inh
COc1ccc(C(=O)N2CCC3(CC2)NC(=O)N(c2cccc(F)c2)N3)cc1F	·	·	·	·	·	2µM
CS(=O)(=O)c1ccc(C(=O)OCC(=O)Nc2cccnc2Cl)cc1[N+](=O)[O-]	3.7µM	–	?	?	–	·
COc1cccc(/C=N/NC(=O)c2ccc(N3CCCC3=O)cc2)c1	13µM	–	16µM	1.8µM	?	–
CCOC(=O)[C@]12Cc3c(cc(OC)c(OC)c3OC)[C@H]1N(C1CCCCC1)C(=O)c1cc(OC)ccc12	·	–	3.3µM	·	4.6µM	?
O=C(CCCc1ccccc1)N1CCC2(CC1)CC(Cc1nc(-c3cccnc3)no1)CCO2 (centres undefined)	·	·	·	·	·	–
Cc1nc2ccccc2nc1SCC(=O)c1ccccc1	–	–	?	–	2.6µM	–
Cn1c(=O)c2c(nc(NCC3CCCC(CN)C3)n2Cc2ccc(Cl)cc2Cl)n(C)c1=O (centres undefined)	?	–	?	4.11µM	?	–
CCOC(=O)C1=C(N)n2c(s/c(=C/c3ccco3)c2=O)=C(C(=O)OC)C1c1ccco1 (centres undefined)	6.5µM	–	8.2µM	13µM	?	?
Cc1c(O)ccc(-c2n[nH]c(C(=O)O)c2-c2nc3ccccc3s2)c1O	–	–	–	–	–	35µM
COc1ccc(/C=C2\CCc3ccccc3C2=O)cc1O	?	–	3.66µM	0.517µM	5.17µM	?
O=C(c1ccccc1)c1ccc(N2CCOCC2)c(F)c1	–	–	–	–	20.6µM	–
CC1(C)Cc2c(c(N3CCOCC3)nc3sc(C(N)=O)c(N)c23)CO1	–	–	–	–	–	–
Cc1ccc2c3cc(-c4ccccc4)cn3ccn12	·	·	·	·	·	0.79µM
Cc1nc(-c2ccc(S(=O)(=O)Nc3ccc(C(C)C)cc3)cc2)co1	·	·	·	·	·	–
Nc1nc(SCc2ccccc2)c2[nH]cnc2n1	–	–	–	–	–	–
CC[n+]1ccc(/C=C/c2ccc(N(C)C)cc2)c2ccccc21	–	?	1.16µM	–	–	?
CC1(OC(=O)C2CCCC2)C(=O)C=C2C=C(c3ccsc3)N(C3CC3)C=C2C1=O (centres undefined)	–	–	–	–	–	–
C=CCNCCOCCOc1ccc(Cl)cc1C(C)(C)C	?	–	–	–	?	?
O=Nc1c(-c2c(O)[nH]c3cc(Br)ccc23)[nH]c2ccccc12	–	–	?	?	21µM	–
CC(C)C(=O)c1cn(CC(=O)NCc2ccco2)c2ccccc12	–	–	–	?	–	–
CCOCC(=O)NC1CCc2cc(OC)c(OC)c(OC)c2-c2ccc(SC)c(=O)cc21 (centres undefined)	?	–	0.0058µM	0.0517µM	?	?
CCCn1cc(C(=O)N2CCC(n3cccc3)CC2)c2ccccc21	·	·	·	·	·	–
Cc1nc(NC(=O)C(C)(C)C)ccc1I	·	·	·	·	·	–
O=C(Nc1ccc(F)c(F)c1)C1CCN(S(=O)(=O)c2cccs2)CC1	–	–	–	–	16µM	?
CN(C)C(=O)c1ccc2c(c1[N+](=O)[O-])C(=O)c1ccccc1C2=O	?	–	–	·	?	–
CN1CCC(OC2CCN(C(=O)COc3ccc(Cl)cc3)CC2)CC1	·	·	·	·	·	–
COc1ccc(Cn2nccc2NC(=O)c2cc(=O)c3cc(C)ccc3o2)cc1	·	·	·	·	·	–
